High-throughput results: PubChem, several laboratories
Shown are actives, neighbours in structure and some others; about 4.3% of the full set was active somewhere.
Autofluor counter = compound fluorescence in toxin protease inhibitor counterscreen. compound autofluorescence counterscreen, microsphere flow cytometry; stronger effect = higher value. fluorescence intensity (concentration not given with the values). 360,000 tested, 3.1% active; in the data active = fluorescence intensity above about 16000; inconclusive = no clear call, values can overlap the other calls
BoNT-F LC inh = BoNT/F light chain protease inhibitors, primary screen, biochemical, flow cytometry, MLPCN library | 360,000 tested, 0.22% active | inhibition, % at 10 µM | Multiplex microsphere protease cleavage assay | AID 588497, 2011 | Botulinum neurotoxin type F light chain protease (Clostridium botulinum); in the data active = inhibition above about 35%, passing the limit was not always enough; inconclusive = no clear call, values can overlap the other calls
Anthrax LF inh2 = Bacillus anthracis LF protease inhibitors, primary screen, biochemical, multiplex microsphere, MLPCN library | Lethal factor (Bacillus anthracis), P15917 | 360,000 tested, 0.12% active | inhibition, % at 10 µM | multiplex microsphere protease cleavage assay
Target sequence (P15917 whole entry, looked up): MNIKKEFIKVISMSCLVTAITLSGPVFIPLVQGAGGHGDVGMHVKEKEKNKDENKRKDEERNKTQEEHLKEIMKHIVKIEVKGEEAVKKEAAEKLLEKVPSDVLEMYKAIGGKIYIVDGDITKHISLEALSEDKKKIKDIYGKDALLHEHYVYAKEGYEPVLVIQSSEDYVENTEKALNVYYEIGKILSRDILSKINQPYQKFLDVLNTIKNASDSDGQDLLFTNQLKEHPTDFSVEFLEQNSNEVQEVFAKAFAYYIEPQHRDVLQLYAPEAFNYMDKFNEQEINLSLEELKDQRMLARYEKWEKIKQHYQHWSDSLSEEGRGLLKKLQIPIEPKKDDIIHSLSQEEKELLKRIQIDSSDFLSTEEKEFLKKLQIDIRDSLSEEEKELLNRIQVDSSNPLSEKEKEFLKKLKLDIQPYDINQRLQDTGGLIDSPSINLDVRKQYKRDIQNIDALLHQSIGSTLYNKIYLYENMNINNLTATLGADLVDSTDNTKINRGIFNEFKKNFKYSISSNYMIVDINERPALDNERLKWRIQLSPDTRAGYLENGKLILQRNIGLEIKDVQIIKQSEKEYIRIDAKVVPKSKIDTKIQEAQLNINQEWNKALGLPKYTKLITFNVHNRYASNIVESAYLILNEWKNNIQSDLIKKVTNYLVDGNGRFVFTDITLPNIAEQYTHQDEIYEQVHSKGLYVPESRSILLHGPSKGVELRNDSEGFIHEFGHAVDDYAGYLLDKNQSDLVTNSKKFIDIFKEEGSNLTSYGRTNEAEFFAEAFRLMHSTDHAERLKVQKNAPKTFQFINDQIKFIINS
MazEF act = activators of E. coli MazEF toxin-antitoxin RNase, primary screen, biochemical, fluorescence, uHTS. FAM/BHQ RNA-DNA oligo cleavage fluorescence, 5 h. activation, % at 20 µM. 350,000 tested, 0.32% active. AID 504720, 2011; in the data active = activation above about 50%
PfHsp40 yeast = rescue of yeast from PfHsp40 toxicity, primary screen, S. cerevisiae, ATP luminescence | S. cerevisiae expressing PfHsp40, growth rescue | growth rescue, % at 12.5 µM | 340,000 tested, 0.68% active | AID 504582, 2011; in the data active = growth rescue above about 28%, passing the limit was not always enough; inconclusive = no clear call, values can overlap the other calls;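 note: yeast W303a lacking pdr1 and pdr3 grown in galactose medium; growth measured after three days at 30 °C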
BoNT A protease = BoNT/A light chain protease inhibitors, primary screen, biochemical, flow cytometry, MLPCN library | multiplex microsphere protease substrate cleavage | AID 588499, 2011 | 360,000 tested, 0.17% active | inhibition, % at 10 µM
Numbers stand for hits; . = inactive; ? = inconclusive; / = no result shown. Cut-off read from the data, not from the text of the source, unless noted: active = inhibition above about 30%; inconclusive = no clear call, values can overlap the other calls; inactive = below that.

SMILES	Autofluor counter	BoNT-F LC inh	Anthrax LF inh2	MazEF act	PfHsp40 yeast	BoNT A protease
CC(C)c1ccc(NC2CCCN(C(=O)c3ccoc3)C2)cc1 (stereo not drawn)	.	.	.	.	.	.
COc1ccc(C2=NOC(C(=O)Nc3ccc(C)cc3)C2)cc1OC (stereo not drawn)	21677	.	.	.	.	.
CSc1nncc(=O)[nH]1	21213	.	.	.	.	.
O=C(Nc1ccc(Nc2ccccc2)cc1)c1cccc(F)c1	.	.	.	.	.	.
COc1ccc(OC)c(/C=N/n2c(-c3n[nH]c4c3CCC4)n[nH]c2=S)c1	.	.	.	.	.	.
COc1ccc(NC(=O)c2c(OC)cccc2OC)c(OC)c1	16438	.	.	.	.	.
CC1CN(C(=O)CCC(=O)NCc2ccc(Cl)cc2)c2ccccc2S1 (stereo not drawn)	.	.	.	.	.	.
CCn1c(SCC(=O)Nc2cc(C)on2)nc2sc3c(c2c1=O)CCCC3	.	.	.	.	.	.
Cn1c(=O)n(C)c2cc(S(=O)(=O)Nc3cc(Cl)ccc3O)ccc21	.	.	.	.	.	.
C/C(NCCc1ccccc1)=C1/CCOC1=O	.	.	.	.	/	.
Cc1ccc2cc(CN(Cc3nnnn3C3CCCC3)C3CCCCC3)c(=O)[nH]c2c1C	.	.	.	.	.	.
CCc1nnc(NC(=O)C2CCN(c3nc(C)cc(C)n3)CC2)s1	24756	.	.	.	.	.
Cc1cc(NC(=O)c2noc3c2CCCC3)no1	21619	.	.	.	.	.
CCCCc1ccc(NC(=O)c2c(C)noc2C)cc1	17390	.	.	.	.	.
CC1(C)Cc2cccc(C(=O)NC3CCN(Cc4ccccc4)CC3)c2O1	.	.	.	.	.	.
O=C(NC1CCCCC1)N1CCN(c2ncccn2)CC1	23207	.	.	.	.	.
CS(=O)(=O)N(CC(=O)Nc1ccccc1F)C1CCCCC1	.	.	.	.	.	.
Cc1nn(Cc2ccc(Cl)c(Cl)c2)c(C)c1NC(=O)c1noc2c1CCCCC2	17489	.	.	.	.	?
Cc1cccc(C(=O)NNC(=O)C2CCN(C(=O)OC(C)(C)C)CC2)c1	.	.	.	.	.	.
Cc1cc(CNC(=O)COC(=O)c2ccc(Cl)c(N)c2)cc(C)c1O	.	.	.	.	105	.
Cc1ccccc1/C(N)=N/OC(=O)N1c2ccccc2Sc2ccccc21	23999	.	.	.	.	.
O=C(COC(=O)c1ccc([N+](=O)[O-])o1)Nc1cccc2ccccc12	.	.	.	.	80.4	.
COc1ccc(N2CCN(CC(=O)Nc3c(C)cc(C)cc3C)CC2)cc1	17139	.	.	.	.	.
O=C(COC(=O)C1=COCCO1)Nc1cc(C(F)(F)F)ccc1Cl	.	.	.	.	.	.
COc1ccccc1/C=C/C1=NC(=C\C=C/c2ccccc2)/C(=O)O1	.	58	.	.	.	.
SMILES	Autofluor counter	BoNT-F LC inh	Anthrax LF inh2	MazEF act	PfHsp40 yeast	BoNT A protease
Fc1ccc(C2=CC(c3ccco3)n3ncnc3N2)cc1 (stereo not drawn)	.	.	.	.	.	.
Cc1c(Cl)ccc2c1NC(=O)[C@]21N[C@@H](Cc2ccccc2)[C@H]2C(=O)N(c3ccc(F)cc3)C(=O)[C@H]21	23930	.	.	.	.	?
CCOC(=O)c1ccc(NC(=O)c2c(N)n(Cc3ccccc3)c(=O)[nH]c2=O)cc1	.	.	.	.	.	.
COc1cccc(CN(CC2CCCO2)S(=O)(=O)c2ccc(S(=O)(=O)N(C)C)cc2)c1 (stereo not drawn)	22709	.	.	.	.	.
CC(C)(C)OC(=O)NCCCCCNC(=O)c1ncn(Cc2ccccc2)c1C(=O)NCCCCCNC(=O)OC(C)(C)C	.	.	.	.	.	.
COc1ccc(C2NC(=O)NC(C)=C2C(=O)OCC2CCCCC2)cc1OC (stereo not drawn)	.	.	.	.	.	.
NC(=O)c1ccccc1NC(=O)COC(=O)C1(c2ccccc2)CC1	?	?	.	.	.	.
CCN(CC(=O)Nc1ccccc1C(F)(F)F)C(=O)CCOc1ccc(C)cc1	.	.	.	.	.	.
O=C1c2ccccc2NC(c2ccc(-c3ccccc3F)o2)N1O (stereo not drawn)	.	.	.	.	120	.
CC1(C)CC(=O)C2=C(C1)N(Cc1ccc(F)cc1)C(=O)C2(NC(=O)c1cccnc1)C(F)(F)F (stereo not drawn)	20986	.	.	.	.	?
Cc1ccc2nc(C)/c(=N\O)c(C)nc2c1	16928	.	.	.	.	.
COc1ccc(-c2cc(C(=O)Nc3c(C)nn(Cc4ccccc4)c3C)no2)cc1	24465	.	.	.	.	.
CN1CCN(CC(=O)Nc2c(C(=O)C3CC3)oc3ccccc23)CC1	22556	.	.	.	.	.
CCOC(=O)CNC(=O)COc1coc(CN2CCN(c3ccccc3)CC2)cc1=O	.	.	.	.	.	.
C[C@@H]1CN([C@@H](C)CO)S(=O)(=O)c2ccc(Br)cc2O[C@H]1CN(C)C(=O)Cc1cccnc1	.	.	.	.	/	.
COC(CN(C)S(=O)(=O)c1cc2c3c(c1)CCC(=O)N3CCC2)OC	.	.	.	.	.	.
CCC(=O)Nc1cccc(-c2nc3ccc(C)cc3o2)c1	/	/	/	.	.	/
CCC(Cc1c(I)cc(I)c(N)c1I)C(=O)O (stereo not drawn)	.	.	.	.	186.8	.
CC1(C)CC(NC(=O)c2ccc(F)cc2)CC(C)(C)N1	.	.	.	.	/	.
Cn1cc([N+](=O)[O-])c(C(=O)Nc2ccn(Cc3c(F)c(F)cc(F)c3F)n2)n1	23100	.	.	.	.	?
O=C(Nc1ccccc1-c1ccccc1)c1ccc(Br)o1	?	.	.	.	.	.
O=C(Nc1cccc(-c2cn3cccnc3n2)c1)c1ccc(Br)o1	22911	.	.	.	.	?
CCN(CC(O)Cn1c2ccccc2c2ccccc21)S(=O)(=O)c1ccc(F)cc1 (stereo not drawn)	.	.	.	.	.	.
O=C(NC(=S)NCc1ccc2c(c1)OCO2)c1ccccc1	.	.	.	.	52	.
CCOC(=O)c1cc(NC(=O)c2ccc(OC)cc2)c(=O)oc1-c1ccccc1	22500	.	.	.	.	?
SMILES	Autofluor counter	BoNT-F LC inh	Anthrax LF inh2	MazEF act	PfHsp40 yeast	BoNT A protease
CN1C(=O)c2ccccc2Sc2ccc(C(=O)N3CCC4(CC3)OCCO4)cc21	19800	.	.	.	.	.
Cc1cccc(C(=O)NCc2nnc(SCC(=O)Nc3nncs3)n2C)c1	.	.	.	.	.	.
Cc1ccc(-c2nnn(CC(=O)N(Cc3cccs3)C(C(=O)NC(C)(C)C)c3ccco3)n2)o1 (stereo not drawn)	.	.	.	.	.	.
CCOC(=O)COc1nc2c(c(-c3ccco3)c1C#N)CCc1ccccc1-2	.	.	?	.	.	.
CCN(C(=O)Cn1cc(C(F)(F)F)ccc1=O)C1CCS(=O)(=O)C1 (stereo not drawn)	.	.	.	.	/	.
O=C(O)c1cccc(Nc2nc(-c3cc4ccccc4oc3=O)cs2)c1	.	.	.	.	.	.
COc1ccc(CNC(=O)C2CCC(CNS(=O)(=O)c3ccc(C)cc3)CC2)cc1 (stereo not drawn)	.	.	.	.	/	.
O=C(c1ccco1)N1CCN(c2ccc(S(=O)(=O)N3CCCC3)cc2)CC1	22603	.	.	.	.	.
